The full ranking holds about 140,000 sequences; the median of “enrichment ratio after two sorts for PhoP signalling” is about 0, and the highest 2% start at about 11. Only a selection was taken, and the highest values are over-represented in it overall.
B1: PhoQ; a variant is named by its letters at X, in order, P23837 (parent)
chain: MKKLLRLFFPLSLRVRFLLATAAVVLVLSLAYGMVALIGYSVSFDKTTFRLLRGESNLFYTLAKWENNKLHVELPENIDKQSPTMTLIYDENGQLLWAQRDVPWLMKMIQPDWLKSNGFHEIEADVNDTSLLLSGDHSIQQQLQEVREDDDDAEMTHSVAVNVYPATSRMPKLTIVVVDTIPVELKSSYMVWSWFIYVLSANLLLVIPLLWVAAWWSLRPIEALAKEVRELEEHNRELLNPATTRELTSLVRNLNRLLKSERERYDKYRTTLTDLTHSLKTPLXXLQXXLRSLRSEKMSVSDAEPVMLEQISRISQQIGYYLHRASMRGGTLLSRELHPVAPLLDNLTSALNKVYQRKGVNISLDISPEISFVGEQNDFVEVMGNVLDNACKYCLEFVEISARQTDEHLYIVVEDDGPGIPLSKREVIFDRGQRVDTLRPGQGVGLAVAREITEQYEGKIVAGESMLGGARMEVIFGRQHSAPKDE

Variants of: B1
Test: enrichment ratio after two sorts for PhoP signalling (ratio (wild type AVST 3.29)); higher = more functional
Details: with PhoP (E. coli)

| Variant | enrichment ratio |
| --- | --- |
| GSEH | ≤ 0.25 |
| IYMF | ≤ 0.25 |
| IKKL | ≤ 0.25 |
| TQFP | ≤ 0.25 |
| KGRD | ≤ 0.25 |
| LVLT | ≤ 0.25 |
| VGSS | ≤ 0.25 |
| WDDM | ≤ 0.25 |
| GMHA | ≤ 0.25 |
| SMMD | ≤ 0.25 |
| SMPM | ≤ 0.25 |
| SMCL | 16.6 |
| SMSA | 14.6 |
| SMME | 14.6 |
| SMMY | 2.28 |
| SMGL | 5.54 |
| SMTM | 14.9 |
| SMPL | ≤ 0.25 |
| SMWM | ≤ 0.25 |
| SMSH | 9.89 |
| SMSQ | 11.1 |

| Variant | enrichment ratio |
| --- | --- |
| LSHR | ≤ 0.25 |
| KFYP | ≤ 0.25 |
| KYSQ | ≤ 0.25 |
| KEDF | ≤ 0.25 |
| HKIL | ≤ 0.25 |
| EQYF | ≤ 0.25 |
| DLKR | ≤ 0.25 |
| IPGP | ≤ 0.25 |
| FPRY | ≤ 0.25 |
| GVMQ | 5.97 |
| SMTA | 11.8 |
| SMPE | 0.359 |
| SNCW | 10.3 |
| SMGS | 1.09 |
| SMCA | 15.3 |
| SMPA | ≤ 0.25 |
| SMCW | 19.6 |
| SLCW | 0.501 |
| SMWI | ≤ 0.25 |
| SMIE | ≤ 0.25 |
| SMPI | 1.09 |

| Variant | enrichment ratio |
| --- | --- |
| SMCE | 11.7 |
| AKLD | ≤ 0.25 |
| VWSC | ≤ 0.25 |
| SVVD | ≤ 0.25 |
| RVNR | ≤ 0.25 |
| SMAE | 25.2 |
| SMAV | 5.92 |
| SMSK | 2.79 |
| SMSI | 12.9 |
| SMSR | ≤ 0.25 |
| KMAE | ≤ 0.25 |
| HLVA | ≤ 0.25 |
| AQPM | ≤ 0.25 |
| RVFT | ≤ 0.25 |
| NAGS | ≤ 0.25 |
| RQQG | ≤ 0.25 |
| FDCH | ≤ 0.25 |
| LTCH | ≤ 0.25 |
| FDMH | ≤ 0.25 |
| LTMH | 2.1 |
| TDCH | 11.9 |

| Variant | enrichment ratio |
| --- | --- |
| TDMH | 18.2 |
| EPTI | ≤ 0.25 |
| MAHQ | ≤ 0.25 |
| EKMC | ≤ 0.25 |
| SNGP | ≤ 0.25 |
| YTGH | ≤ 0.25 |
| STGH | 17.1 |
| QRGH | ≤ 0.25 |
| SNTH | 7.23 |
| SRGH | ≤ 0.25 |
| QGGH | ≤ 0.25 |
| QEGH | 24.6 |
| SNGH | 23.3 |
| QITH | ≤ 0.25 |
| QIGH | 14 |
| QIYH | ≤ 0.25 |
| YAAS | ≤ 0.25 |
| QNYF | ≤ 0.25 |
| GMNL | ≤ 0.25 |
| SKVD | ≤ 0.25 |
| LATP | ≤ 0.25 |
